Screens as filed in PubChem BioAssay.
HCV inh: qHTS Assay for Inhibitors of Hepatitis C Virus (HCV) | Potency, µM (doses to about 41.8 µM), for inactives: at the highest dose activity change, negative = inhibition, hits mostly inhibitors | AID 651820, 2012 | 340,000 tested, 3.4% active | Huh7.5.1 HCVcc-Cre infection, luciferase reporter, 44 h; further: potency means the concentration at half of the fitted maximal effect; on the % scale 0 is the no-effect control and ±100 the full control effect
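Luciferase read-out (15 sec integration) after a 15 min room-temperature substrate step quantifies HCVcc-Cre infection. Cells, 1,000 per well, had compound added 4 h post-plating, then virus at ~0.5 moi, and were cultured 44 h.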
HCMV inh: qHTS Assay for inhibitors of the human cytomegalovirus (HCMV) | activity change, negative = inhibition, % at 57.5 µM | AID 1259415, 2018 | HFF cells, HCMV-luciferase reporter, 72 h; active compounds read low | 410,000 tested, 4.5% active; in the data active means activity change below about -60%; inconclusive means no clear call, values can overlap the other calls; inactive means above about -39%; further: on the % scale 0 is the no-effect control and ±100 the full control effect
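Compounds were evaluated in HFFs infected with an HCMV luciferase reporter virus (MOI 1 PFU/cell). Luciferase in lysates collected 72 h post infection served as the replication measure.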
Vaccinia mCherry: qHTS for Stage-Specific Inhibitors of Vaccinia Orthopoxvirus: mCherry Reporter Primary qHTS | Vaccinia virus mCherry reporter infection, fluorescence | Potency, µM (titrated, usually from 36.5 µM), without a hit: at the highest dose activity change, negative = inhibition, most hits filed as inhibitors | 310,000 tested, 0.63% active; calls by dose curve; tested in A549 cells; further: potency means the concentration at half of the fitted maximal effect; on the % scale 0 is the no-effect control and ±100 the full control effect; nearly all actives have a fitted effect of over 35% in size
VACV Venus inh: qHTS for Stage-Specific Inhibitors of Vaccinia Orthopoxvirus: Venus Reporter Primary qHTS | Vaccinia virus Venus reporter expression, fluorescence | Potency, µM (series often up to 36.5 µM), for the others: top-dose activity change, negative = inhibition, actives largely listed as inhibitors | 330,000 tested, 0.46% active | AID 720580, 2013; calls by dose curve; tested in A549 cells; further: potency means the concentration at half of the fitted maximal effect; on the % scale 0 is the no-effect control and ±100 the full control effect; nearly all actives have a fitted effect of over 30% in size
Giardia FBPA inh: qHTS Assay for Inhibitors of Fructose-1,6-bisphosphate Aldolase from Giardia Lamblia. A8B2U2. purified Giardia FBPA. Potency, µM (titrated, usually from 59.6 µM), inactives show at the top dose activity, negative = inhibition, hits mostly inhibitors. 290,000 tested, 0.71% active; further: potency means the concentration at half of the fitted maximal effect; on the % scale 0 is the no-effect control and ±100 the full control effect; nearly all actives have a fitted effect of over 55% in size
Target sequence (A8B2U2 whole entry, looked up): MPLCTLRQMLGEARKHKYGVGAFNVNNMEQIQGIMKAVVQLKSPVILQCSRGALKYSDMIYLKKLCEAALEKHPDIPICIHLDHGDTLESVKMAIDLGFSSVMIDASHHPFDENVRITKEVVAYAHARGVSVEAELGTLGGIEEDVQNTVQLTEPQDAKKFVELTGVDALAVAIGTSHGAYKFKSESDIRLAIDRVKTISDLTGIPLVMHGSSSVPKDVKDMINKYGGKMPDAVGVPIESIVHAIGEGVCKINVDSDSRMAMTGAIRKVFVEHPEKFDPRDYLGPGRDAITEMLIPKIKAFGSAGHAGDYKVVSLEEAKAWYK
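Giardia FBPA (40 nM reagent) was preincubated 10 min at RT with compound (up to 57.5 uM final), then substrate plus GAPDH/TPI/NAD/arsenate coupling system with diaphorase/resazurin was added; resorufin fluorescence (525/598 nm) was read after 20 min.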
FMDV inh: High Throughput Screening for Foot and Mouth Disease Virus Antivirals; AID 1159524, 2015; FMDV antiviral cell-based qHTS; Potency, µM (titrated, usually from 57.9 µM), for the others: at the highest dose activity change, negative = inhibition, most hits filed as inhibitors; 410,000 tested, 1.2% active; calls by dose curve; tested in HEK293T cells; further: read-out not given here; potency means the concentration at half of the fitted maximal effect; on the % scale 0 is the no-effect control and ±100 the full control effect; nearly all actives have a fitted effect of over 45% in size
HCV inh confirm: qHTS Assay for Inhibitors of Hepatitis C Virus (HCV): Confirmation Assay for Cherry-picked Compounds. 640 tested, 78% active. Potency, µM (doses to about 41.8 µM), inactives show at the highest dose activity, negative = inhibition, hits mostly inhibitors. shares compounds with HCV inh. HCVcc-Cre infectious virus cell assay, luciferase, inhibition. AID 720575, 2013; further: potency means the concentration at half of the fitted maximal effect; nearly all actives have a fitted effect of over 80% in size
HCV host tox: qHTS Assay for Inhibitors of Hepatitis C Virus (HCV): Cytotoxicity Counterscreen for Cherry-picked Compounds. shares compounds with HCV inh. HCV host cell line cytotoxicity counterscreen. Potency, µM (top dose mostly 41.8 µM), for inactives: at the highest dose activity change, negative = cytotoxicity, hits mostly inhibitors. 640 tested, 22% active. AID 720576, 2013;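 further: potency means the concentration at half of the fitted maximal effect; 44 h compound exposure; on the % scale 0 is the no-effect control and ±100 the full control effect; nearly all actives have a fitted effect of over 55% in size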
An asterisk follows results filed as active; i = inactive; ? = inconclusive; nt = no result given; [ ] = dose if it differs, or a comment. The list is not random: actives were taken first. Their share in the collection is about 7.5%. Unless noted, the call rests on the fitted dose curve; in most records, active means well fitted curve in the direction sought with a large enough effect; inconclusive means small, poorly fitted or top-dose-only effect, or another doubt; inactive means no such curve, though single readings can be large; an effect the other way counts as inactive or inconclusive.

SMILES | HCV inh | HCMV inh | Vaccinia mCherry | VACV Venus inh | Giardia FBPA inh | FMDV inh | HCV inh confirm | HCV host tox
CCOC(=O)N1CCC(N2CCCC(CO)(Cc3ccccc3C)C2)CC1 (centres undefined) | 3% | -25 | i | -2% | 2% | 50% | nt | nt
CCOC(=O)N1CCC(NC(=O)c2ccc3c(c2)N=C(C)c2ccccc2S3)CC1 | ? | ? | -4%[7.34 µM] | 6%[7.34 µM] | 5% | ? | nt | nt
CCOc1ccc(OCC)c(NC(=O)CSc2nnnn2CC)c1 | ? | 30 | -10% | -6% | -1% | 7% | nt | nt
O=C(Nc1ccc(S(=O)(=O)N2CCCC2)cc1)c1ccc(CN2CCc3ccccc3C2)cc1 | 7.1µM* | nt | ? | ? | -17% | ? | 0.63µM* | 1µM*
Cc1ccc(NC2=C/C(=N\S(=O)(=O)c3cccs3)c3ccccc3C2=O)c(C)c1 | 5.6µM* | nt | 10µM* | 6.3µM* | ? | 25µM* | 2.5µM* | 3.5µM*
Cc1oc(-c2cc(F)ccc2F)nc1CN1CCC(C(=O)N2CCOCC2)CC1 | -4% | 40 | i | -6% | nt | -24% | nt | nt
CCOc1cc(CNCCc2ccc(S(N)(=O)=O)cc2)cc(Cl)c1OCc1ccccc1 | 1.6µM* | -61* | nt | nt | 4% | 20µM* | 4.4µM* | 13µM*
O=S(=O)([O-])C(c1ccccc1)[n+]1ccccc1 (centres undefined) | 5% | -2 | -13% | -14% | nt | -9% | nt | nt
CS(=O)(=O)N(CC(=O)O)c1cc(C(F)(F)F)ccc1Cl | 17% | -34 | i | -11% | nt | -24% | nt | nt
Fc1ccccc1-c1nnc2n1N=C(c1ccc(OC(F)F)c(OCC3CC3)c1)CS2 | nt | 24 | nt | nt | nt | -4% | nt | nt
CN1CCN(C(c2ccc(C(F)(F)F)cc2)c2cc(Cl)c3cccnc3c2O)CC1 (centres undefined) | nt | ? | nt | nt | 19% | nt | nt | nt
Cn1c(=O)c2c(ncn2CC(=O)Nc2cc(Cl)c(Cl)cc2Cl)n(C)c1=O | nt | nt | nt | nt | 4% | nt | nt | nt
COc1cc(NC(=O)c2ccc3c(c2)OCO3)ccc1NC(=O)c1ccco1 | ? | -8 | i | -10% | 4% | 15% | ? | 8%
CCOc1cc(S(=O)(=O)n2c(C)nc3ccccc32)ccc1F | -19% | 19 | nt | -28% | -15% | -22% | nt | nt
CCc1cccc(CC)c1N(COC)C(=O)Cn1nnc2ccccc21 | -10% | 25 | nt | -18% | 14% | 10% | nt | nt
Cc1nc(C)n(CC(=O)NCC2Cc3cc(-c4ccsc4)cc(Cl)c3O2)n1 (centres undefined) | nt | nt | -7% | -5% | nt | -7% | nt | nt
Cc1ccc(S(=O)(=O)N2[C@@H](Cc3ccccc3)CO[C@H]2CC(=O)c2cccs2)cc1 | nt | 44 | -29% | -22% | nt | 6% | nt | nt
COC(=O)c1c(C)nc2ccccc2c1-c1ccccc1 | ? | -1 | nt | nt | 9% | 0% | nt | nt
CCOc1cc(NC(=S)NCC2CCCO2)c(OCC)cc1NC(=O)c1ccccc1 (centres undefined) | 8.9µM* | -9 | nt | nt | -5% | 3% | ? | 32%
COc1ccccc1CC(=O)Nc1cc2oc3ccccc3c2cc1OC | 4µM* | -8 | ? | -30% | -2% | nt | 13µM* | 22%
COc1cc(C(=O)O/N=C(\N)c2ccc([N+](=O)[O-])cc2)cc(OC)c1OC | ? | 0 | nt | nt | 5% | -24% | ? | 26%
COCCN(C(=O)COC(=O)/C=C/c1ccc(OC)c(OC)c1)c1c(N)n(Cc2ccccc2)c(=O)[nH]c1=O | ? | -29 | i | -3% | nt | 4% | ? | 27%
CC1(c2ccc(OCC#N)cc2)C=C(c2ccc(OCC#N)cc2)n2nc(C(F)(F)F)nc2N1 (centres undefined) | 8.9µM* | -69* | ? | -26% | -13% | ? | 22µM* | 35%
COc1cccc(N2CCN(C(=O)C3CCN(S(=O)(=O)c4c(C)noc4C)CC3)CC2)c1 | nt | 4 | -9% | -2% | nt | -18% | nt | nt
Cc1cc(C)c(S(=O)(=O)Nc2ccc(-c3cn4ccccc4n3)cc2)c(C)c1 | ? | ? | nt | -26% | -5% | 0% | 22µM* | -14%
SMILES | HCV inh | HCMV inh | Vaccinia mCherry | VACV Venus inh | Giardia FBPA inh | FMDV inh | HCV inh confirm | HCV host tox
COc1ccc(-c2ccc3oc(-c4ccc(OC)cc4)c(C#CCCO)c3c2)cc1 | 1.1µM* | 18 | -12% | ? | nt | -23% | 2.2µM* | 15%
COc1cccc(NC(=O)CNC(=O)[C@@H]2Cc3ccccc3CN2C(=O)OC(C)(C)C)c1 | -1% | -37 | -2% | -23% | 9% | -3% | nt | nt
CCC[n+]1c(C)sc2c3c(ccc21)CCCC3 | 7.1µM* | nt | -14% | -3% | -6% | ? | 25µM* | 30%
O=[N+]([O-])c1ccc(/C=[N+](\[O-])[C@@H]2CCCC[C@@H]2/[N+]([O-])=C/c2ccc([N+](=O)[O-])o2)o1 | ? | -98* | i | -8% | -28% | 32µM* | ? | ?
CCC(CC)C(Nc1ccccc1C(C)=O)C(=O)NC1CCCCC1 (centres undefined) | nt | -34 | nt | nt | nt | nt | nt | nt
ON=C1c2cc(OCCN3CCCCC3)ccc2-c2ccc(OCCN3CCCCC3)cc21 | 3.2µM* | nt | ? | 8.9µM* | -11% | -10% | ? | -12%
Cc1ccc(CCNC(=O)C2CCN(S(=O)(=O)c3ccc4nc5c(c(C(=O)O)c4c3)CCCC5)CC2)cc1 | 14% | 44 | nt | nt | 17% | -3% | nt | nt
O=C(Nc1cc(Br)ccc1O)c1cnn2c(C(F)F)cc(C3CC3)nc12 | ? | -7 | -24% | ? | -8% | -15% | 7µM* | -95%
CCC(=O)c1ccc(N2CCN(C(=O)c3ccccc3F)CC2)c(F)c1 | ? | 20 | -1% | -5% | 14% | -10% | nt | nt
N=C1SC(CC(=O)Nc2ccccc2[N+](=O)[O-])C(=O)N1c1ccccc1 (centres undefined) | 5% | 3 | nt | nt | 0% | -11% | nt | nt
CCCCN(c1ccccc1)S(=O)(=O)c1ccc2c(c1)CC(C)N2C(=O)C1CC1 (centres undefined) | nt | -21 | -10% | -8% | nt | -14% | nt | nt
COCCCNCCOCCOc1ccccc1-c1ccccc1 | 7.9µM* | -36 | -24% | -22% | -21% | 12% | ? | ?
CC(=O)NC1CC(=O)N(c2ccc3c(c2)OCCO3)C1 (centres undefined) | nt | 11 | -16% | -9% | nt | -9% | nt | nt
